Results from publication PMC7862700, “An all-to-all approach to the identification of sequence-specific readers for epigenetic DNA modifications on cytosine”.

Columns and labels:
Experiment in all cases: DAPPL (digital affinity profiling via proximity ligation, sequencing); 10 mM Tris-HCl pH 7.5, 50 mM NaCl, 1 mM DTT, 4% glycerol, room temperature, 30 min; GST-TFs on glutathione beads, 16-mer random dsDNA library, 0.1% formaldehyde crosslink after washing; high values mean tight binding
FEV = biological target: T1, FEV (Homo sapiens, UniProt Q99581 1-238); conditions: protein: recombinant; tags: N-terminal GST; dsDNA, one strand shown
T1 sequence: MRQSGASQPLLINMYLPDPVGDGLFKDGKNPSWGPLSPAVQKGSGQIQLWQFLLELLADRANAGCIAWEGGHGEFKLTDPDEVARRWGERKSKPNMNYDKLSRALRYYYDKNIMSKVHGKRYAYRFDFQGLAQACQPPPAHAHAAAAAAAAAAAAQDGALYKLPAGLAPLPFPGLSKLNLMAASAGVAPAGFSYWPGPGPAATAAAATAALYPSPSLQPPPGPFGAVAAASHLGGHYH
Procedure, shortened: (§1)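 Human transcription factors were made in yeast as GST fusions, captured on glutathione beads and barcoded with DNA. With a tag-only sample included, the pool was incubated with 200 nmole of a random double-stranded 16-mer DNA library in Tris/NaCl/DTT/glycerol buffer at room temperature for 30 min, then crosslinked with 0.1% formaldehyde after washing, ligated by proximity, amplified and sequenced. For binding signal, each hexamer's read frequency for a factor is divided by its frequency for the tag-only sample.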

ETV5 = ETV5 (Homo sapiens, UniProt P41161 1-510); conditions: protein: recombinant; tags: N-terminal GST; dsDNA, one strand shown
ETV5, sequence (P41161 whole entry): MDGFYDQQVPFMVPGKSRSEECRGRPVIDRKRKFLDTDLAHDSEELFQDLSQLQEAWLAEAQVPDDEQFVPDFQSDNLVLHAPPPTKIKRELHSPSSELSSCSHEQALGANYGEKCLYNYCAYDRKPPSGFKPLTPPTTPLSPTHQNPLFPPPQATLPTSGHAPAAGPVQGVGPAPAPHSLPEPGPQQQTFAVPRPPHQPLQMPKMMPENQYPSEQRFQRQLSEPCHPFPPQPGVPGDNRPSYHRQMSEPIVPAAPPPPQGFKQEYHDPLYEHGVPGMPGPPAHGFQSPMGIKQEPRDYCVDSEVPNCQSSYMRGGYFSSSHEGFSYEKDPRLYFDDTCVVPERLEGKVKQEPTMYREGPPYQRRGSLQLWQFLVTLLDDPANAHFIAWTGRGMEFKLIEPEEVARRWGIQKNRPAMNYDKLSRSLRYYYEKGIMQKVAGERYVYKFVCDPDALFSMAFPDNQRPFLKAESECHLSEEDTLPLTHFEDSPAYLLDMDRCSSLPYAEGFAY
Procedure, shortened: as §1

HSF1 = HSF1 (Homo sapiens, UniProt Q00613 1-529); conditions: protein: recombinant; tags: N-terminal GST; chain copies: 3; dsDNA, one strand shown
HSF1, sequence (Q00613 whole entry): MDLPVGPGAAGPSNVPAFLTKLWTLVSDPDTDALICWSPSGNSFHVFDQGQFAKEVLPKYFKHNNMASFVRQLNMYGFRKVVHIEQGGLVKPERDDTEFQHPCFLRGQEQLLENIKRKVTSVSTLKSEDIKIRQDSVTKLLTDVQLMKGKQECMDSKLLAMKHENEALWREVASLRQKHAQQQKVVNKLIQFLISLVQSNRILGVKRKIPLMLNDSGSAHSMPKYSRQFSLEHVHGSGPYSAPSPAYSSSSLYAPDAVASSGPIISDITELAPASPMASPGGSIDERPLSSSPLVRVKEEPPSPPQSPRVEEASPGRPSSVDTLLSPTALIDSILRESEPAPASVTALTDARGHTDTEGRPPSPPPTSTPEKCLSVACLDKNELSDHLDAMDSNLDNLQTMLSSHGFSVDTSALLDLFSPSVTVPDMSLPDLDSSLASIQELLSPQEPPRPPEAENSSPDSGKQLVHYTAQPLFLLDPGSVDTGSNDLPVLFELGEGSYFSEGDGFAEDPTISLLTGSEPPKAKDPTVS
Procedure, shortened: as §1

SPIC = biological target: T2, SPIC (Homo sapiens, UniProt Q8N5J4 1-248); conditions: protein: recombinant; tags: N-terminal GST; dsDNA, one strand shown
T2 sequence: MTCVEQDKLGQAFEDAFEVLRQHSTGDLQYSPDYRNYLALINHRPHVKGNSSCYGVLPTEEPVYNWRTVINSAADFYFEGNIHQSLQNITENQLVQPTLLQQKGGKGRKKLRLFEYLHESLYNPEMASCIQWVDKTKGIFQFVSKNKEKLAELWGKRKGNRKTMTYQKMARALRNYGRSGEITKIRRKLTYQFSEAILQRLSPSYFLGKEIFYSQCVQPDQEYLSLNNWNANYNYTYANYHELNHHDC
Procedure, shortened: as §1

ELF4 = ELF4 (Homo sapiens, UniProt Q99607 1-663); conditions: protein: recombinant; tags: N-terminal GST; dsDNA, one strand shown
ELF4, sequence (Q99607 whole entry): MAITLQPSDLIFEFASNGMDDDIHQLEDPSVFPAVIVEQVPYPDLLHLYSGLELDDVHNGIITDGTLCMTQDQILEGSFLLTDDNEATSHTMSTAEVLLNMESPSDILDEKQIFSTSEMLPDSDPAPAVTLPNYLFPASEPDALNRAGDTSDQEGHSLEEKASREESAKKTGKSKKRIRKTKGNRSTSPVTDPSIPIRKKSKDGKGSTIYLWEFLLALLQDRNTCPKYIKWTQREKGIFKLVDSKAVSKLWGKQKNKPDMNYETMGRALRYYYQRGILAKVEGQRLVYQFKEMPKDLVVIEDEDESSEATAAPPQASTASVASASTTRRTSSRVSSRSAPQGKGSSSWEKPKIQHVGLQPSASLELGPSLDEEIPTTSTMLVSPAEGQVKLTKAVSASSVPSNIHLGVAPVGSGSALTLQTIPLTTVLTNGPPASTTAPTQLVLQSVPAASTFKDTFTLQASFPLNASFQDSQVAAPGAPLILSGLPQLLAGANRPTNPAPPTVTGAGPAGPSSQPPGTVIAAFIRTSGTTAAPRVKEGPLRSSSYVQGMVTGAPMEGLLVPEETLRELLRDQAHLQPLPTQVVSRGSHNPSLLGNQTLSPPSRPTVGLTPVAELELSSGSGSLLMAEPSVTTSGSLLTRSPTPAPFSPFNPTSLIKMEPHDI
Procedure, shortened: as §1

ELK4 = biological target: T3, ELK4 (Homo sapiens, UniProt P28324-2 1-405); conditions: protein: recombinant; tags: N-terminal GST; dsDNA, one strand shown
T3 sequence: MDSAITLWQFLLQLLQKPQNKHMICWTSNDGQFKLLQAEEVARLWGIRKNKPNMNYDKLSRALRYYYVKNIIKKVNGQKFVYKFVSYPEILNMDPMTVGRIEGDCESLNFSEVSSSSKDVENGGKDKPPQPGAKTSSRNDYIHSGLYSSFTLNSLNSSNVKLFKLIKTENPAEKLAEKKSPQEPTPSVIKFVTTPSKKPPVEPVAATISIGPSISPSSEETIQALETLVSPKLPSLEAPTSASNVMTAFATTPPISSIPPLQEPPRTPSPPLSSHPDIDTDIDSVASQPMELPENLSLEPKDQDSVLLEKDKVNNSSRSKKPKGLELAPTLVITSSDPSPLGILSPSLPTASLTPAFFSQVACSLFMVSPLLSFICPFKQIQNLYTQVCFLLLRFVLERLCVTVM
Procedure, shortened: as §1

ETV2 = biological target: T4, ETV2 (Homo sapiens, UniProt O00321 1-342); conditions: protein: recombinant; tags: N-terminal GST; dsDNA, one strand shown
T4 sequence: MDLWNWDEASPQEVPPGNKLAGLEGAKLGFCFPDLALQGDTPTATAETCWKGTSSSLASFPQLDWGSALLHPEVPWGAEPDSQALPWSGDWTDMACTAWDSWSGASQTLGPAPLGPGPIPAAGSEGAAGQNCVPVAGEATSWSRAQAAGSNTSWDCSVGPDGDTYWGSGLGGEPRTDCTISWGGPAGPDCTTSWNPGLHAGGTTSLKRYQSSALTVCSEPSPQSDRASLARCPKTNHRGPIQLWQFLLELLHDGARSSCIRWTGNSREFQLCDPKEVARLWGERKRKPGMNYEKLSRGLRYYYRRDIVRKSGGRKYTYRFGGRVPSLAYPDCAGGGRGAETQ
Procedure, shortened: as §1

ELF3 = biological target: T5, ELF3 (Homo sapiens, UniProt P78545 1-371); conditions: protein: recombinant; tags: N-terminal GST; dsDNA, one strand shown
T5 sequence: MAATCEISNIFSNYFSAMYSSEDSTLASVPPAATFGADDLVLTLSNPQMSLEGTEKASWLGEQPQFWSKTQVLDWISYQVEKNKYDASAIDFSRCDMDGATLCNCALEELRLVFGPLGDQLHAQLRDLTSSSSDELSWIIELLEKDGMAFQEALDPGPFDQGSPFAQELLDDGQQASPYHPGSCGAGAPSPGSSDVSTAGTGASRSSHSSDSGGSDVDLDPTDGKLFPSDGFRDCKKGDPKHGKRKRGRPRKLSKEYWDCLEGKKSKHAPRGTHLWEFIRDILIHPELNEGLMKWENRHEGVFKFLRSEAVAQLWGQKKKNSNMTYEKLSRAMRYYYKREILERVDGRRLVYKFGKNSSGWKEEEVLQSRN
Procedure, shortened: as §1

CRX = CRX (Homo sapiens, UniProt O43186 1-299); conditions: protein: recombinant; tags: N-terminal GST; dsDNA, one strand shown
CRX, sequence (O43186 whole entry): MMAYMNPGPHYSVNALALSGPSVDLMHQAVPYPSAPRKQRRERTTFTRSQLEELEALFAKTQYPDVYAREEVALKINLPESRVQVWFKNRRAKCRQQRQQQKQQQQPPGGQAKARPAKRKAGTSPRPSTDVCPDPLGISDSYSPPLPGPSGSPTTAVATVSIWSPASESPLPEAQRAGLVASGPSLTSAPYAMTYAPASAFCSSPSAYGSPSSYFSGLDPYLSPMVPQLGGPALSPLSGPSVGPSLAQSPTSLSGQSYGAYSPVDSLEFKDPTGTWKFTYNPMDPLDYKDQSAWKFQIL
Procedure, shortened: as §1

ETV1 = ETV1 (Homo sapiens, UniProt P50549 1-477); conditions: protein: recombinant; tags: N-terminal GST; dsDNA, one strand shown
ETV1, sequence (P50549 whole entry): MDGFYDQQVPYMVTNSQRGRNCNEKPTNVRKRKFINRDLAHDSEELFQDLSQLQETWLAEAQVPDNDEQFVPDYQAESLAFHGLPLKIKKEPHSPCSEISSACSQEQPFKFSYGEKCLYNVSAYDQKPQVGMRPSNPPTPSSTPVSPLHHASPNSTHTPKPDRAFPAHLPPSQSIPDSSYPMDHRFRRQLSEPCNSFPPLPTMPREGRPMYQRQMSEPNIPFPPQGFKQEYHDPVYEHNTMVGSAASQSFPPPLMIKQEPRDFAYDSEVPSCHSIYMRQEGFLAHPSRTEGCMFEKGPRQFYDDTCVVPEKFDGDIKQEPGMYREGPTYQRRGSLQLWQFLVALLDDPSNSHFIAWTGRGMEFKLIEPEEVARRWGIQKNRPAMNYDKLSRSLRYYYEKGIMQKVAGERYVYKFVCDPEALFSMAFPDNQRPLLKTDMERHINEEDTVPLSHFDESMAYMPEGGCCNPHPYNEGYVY
Procedure, shortened: as §1

ERF = biological target: T6, ERF (Homo sapiens, UniProt P50548 1-548); conditions: protein: recombinant; tags: N-terminal GST; dsDNA, one strand shown
T6 sequence: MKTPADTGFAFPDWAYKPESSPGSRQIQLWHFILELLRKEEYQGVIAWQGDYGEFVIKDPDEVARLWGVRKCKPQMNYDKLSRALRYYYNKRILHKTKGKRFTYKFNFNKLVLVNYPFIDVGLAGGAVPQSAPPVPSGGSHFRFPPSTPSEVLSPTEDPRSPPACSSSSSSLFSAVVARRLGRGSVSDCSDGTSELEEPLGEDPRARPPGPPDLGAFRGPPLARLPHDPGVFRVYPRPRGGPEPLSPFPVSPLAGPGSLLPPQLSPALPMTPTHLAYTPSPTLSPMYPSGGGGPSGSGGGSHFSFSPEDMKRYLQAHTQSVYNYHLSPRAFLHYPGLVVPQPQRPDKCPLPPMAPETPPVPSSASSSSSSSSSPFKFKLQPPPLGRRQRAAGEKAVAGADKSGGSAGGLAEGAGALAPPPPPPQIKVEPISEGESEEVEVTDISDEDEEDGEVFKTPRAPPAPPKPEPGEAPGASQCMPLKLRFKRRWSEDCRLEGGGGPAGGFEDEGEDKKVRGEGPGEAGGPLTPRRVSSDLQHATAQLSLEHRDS
Procedure, shortened: as §1

ETV3L = biological target: T7, ETV3L (Homo sapiens, UniProt Q6ZN32 1-361); conditions: protein: recombinant; tags: N-terminal GST; dsDNA, one strand shown
T7 sequence: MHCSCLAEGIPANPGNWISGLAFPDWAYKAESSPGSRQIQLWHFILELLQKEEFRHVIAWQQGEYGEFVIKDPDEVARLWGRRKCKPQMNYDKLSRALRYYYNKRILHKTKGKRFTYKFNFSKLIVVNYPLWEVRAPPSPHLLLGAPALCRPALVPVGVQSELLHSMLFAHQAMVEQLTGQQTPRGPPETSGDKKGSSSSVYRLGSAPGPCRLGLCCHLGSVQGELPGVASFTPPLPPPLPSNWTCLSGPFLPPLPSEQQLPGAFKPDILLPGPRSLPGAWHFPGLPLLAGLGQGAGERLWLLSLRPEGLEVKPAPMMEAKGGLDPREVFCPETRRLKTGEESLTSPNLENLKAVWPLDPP
Procedure, shortened: as §1

ETS2 = biological target: T8, ETS2 (Homo sapiens, UniProt P15036 1-469); conditions: protein: recombinant; tags: N-terminal GST; dsDNA, one strand shown
T8 sequence: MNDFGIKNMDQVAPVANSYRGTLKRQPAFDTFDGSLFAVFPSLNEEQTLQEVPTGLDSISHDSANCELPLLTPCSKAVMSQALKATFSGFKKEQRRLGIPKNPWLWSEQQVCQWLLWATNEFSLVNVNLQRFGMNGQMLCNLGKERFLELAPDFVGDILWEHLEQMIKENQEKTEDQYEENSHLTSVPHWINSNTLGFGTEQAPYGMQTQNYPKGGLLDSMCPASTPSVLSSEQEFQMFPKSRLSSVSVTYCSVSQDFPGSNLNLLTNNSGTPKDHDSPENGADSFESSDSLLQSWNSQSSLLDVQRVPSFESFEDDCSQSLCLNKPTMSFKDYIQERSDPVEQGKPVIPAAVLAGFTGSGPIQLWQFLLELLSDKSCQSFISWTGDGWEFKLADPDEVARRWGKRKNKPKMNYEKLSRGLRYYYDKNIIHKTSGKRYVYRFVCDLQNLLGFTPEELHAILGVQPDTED
Procedure, shortened: as §1

SPDEF = biological target: T9, SPDEF (Homo sapiens, UniProt O95238 1-335); conditions: protein: recombinant; tags: N-terminal GST; dsDNA, one strand shown
T9 sequence: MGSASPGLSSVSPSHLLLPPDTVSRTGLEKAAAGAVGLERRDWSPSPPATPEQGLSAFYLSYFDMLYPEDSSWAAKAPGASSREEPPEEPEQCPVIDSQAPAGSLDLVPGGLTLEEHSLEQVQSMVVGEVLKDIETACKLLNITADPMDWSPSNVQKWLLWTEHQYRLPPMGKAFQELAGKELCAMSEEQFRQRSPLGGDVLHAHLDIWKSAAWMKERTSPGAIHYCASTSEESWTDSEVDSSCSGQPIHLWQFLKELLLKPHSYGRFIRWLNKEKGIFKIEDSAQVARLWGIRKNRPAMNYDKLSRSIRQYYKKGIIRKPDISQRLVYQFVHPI
Procedure, shortened: as §1

ETV7 = biological target: T10, ETV7 (Homo sapiens, UniProt Q9Y603 1-341); conditions: protein: recombinant; tags: N-terminal GST; dsDNA, one strand shown
T10 sequence: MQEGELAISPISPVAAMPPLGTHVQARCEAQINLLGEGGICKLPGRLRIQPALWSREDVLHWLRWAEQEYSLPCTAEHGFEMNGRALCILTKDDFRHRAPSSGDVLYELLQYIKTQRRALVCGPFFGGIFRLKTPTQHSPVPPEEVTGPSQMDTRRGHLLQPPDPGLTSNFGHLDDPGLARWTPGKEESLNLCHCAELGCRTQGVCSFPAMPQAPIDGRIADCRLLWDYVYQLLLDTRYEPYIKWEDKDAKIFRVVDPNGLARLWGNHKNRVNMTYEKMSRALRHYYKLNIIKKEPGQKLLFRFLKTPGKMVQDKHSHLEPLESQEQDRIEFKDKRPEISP
Procedure, shortened: as §1

ELF5 = biological target: T11, ELF5 (Homo sapiens, UniProt Q9UKW6-2 1-255); conditions: protein: recombinant; tags: N-terminal GST; dsDNA, one strand shown
T11 sequence: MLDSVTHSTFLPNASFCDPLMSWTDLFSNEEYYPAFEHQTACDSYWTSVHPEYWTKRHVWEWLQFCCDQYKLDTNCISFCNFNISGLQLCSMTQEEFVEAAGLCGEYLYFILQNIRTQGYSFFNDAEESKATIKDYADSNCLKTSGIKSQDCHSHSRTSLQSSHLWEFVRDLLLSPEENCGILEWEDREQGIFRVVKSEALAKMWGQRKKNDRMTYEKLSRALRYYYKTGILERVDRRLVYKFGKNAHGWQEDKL
Procedure, shortened: as §1

ETV3 = biological target: T12, ETV3 (Homo sapiens, UniProt P41162-2 1-143); conditions: protein: recombinant; tags: N-terminal GST; dsDNA, one strand shown
T12 sequence: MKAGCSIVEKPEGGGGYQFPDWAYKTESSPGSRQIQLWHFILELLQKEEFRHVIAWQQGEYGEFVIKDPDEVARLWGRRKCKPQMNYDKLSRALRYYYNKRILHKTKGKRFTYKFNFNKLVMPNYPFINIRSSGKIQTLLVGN
Procedure, shortened: as §1

ETV6 = ETV6 (Homo sapiens, UniProt P41212 1-452); conditions: protein: recombinant; tags: N-terminal GST; dsDNA, one strand shown
ETV6, sequence (P41212 whole entry): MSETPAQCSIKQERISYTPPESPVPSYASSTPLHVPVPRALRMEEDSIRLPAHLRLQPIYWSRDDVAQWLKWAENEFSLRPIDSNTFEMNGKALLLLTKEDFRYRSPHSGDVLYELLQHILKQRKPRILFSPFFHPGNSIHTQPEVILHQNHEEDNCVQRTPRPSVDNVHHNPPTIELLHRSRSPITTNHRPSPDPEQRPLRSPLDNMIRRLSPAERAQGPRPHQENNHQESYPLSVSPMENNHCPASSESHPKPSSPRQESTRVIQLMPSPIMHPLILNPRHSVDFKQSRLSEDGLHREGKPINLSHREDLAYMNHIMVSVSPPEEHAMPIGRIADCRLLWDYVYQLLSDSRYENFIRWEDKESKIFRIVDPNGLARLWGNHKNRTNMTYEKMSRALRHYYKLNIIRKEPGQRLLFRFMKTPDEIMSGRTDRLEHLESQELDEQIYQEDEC
Procedure, shortened: as §1

TTCCGA
binding signal (FEV): 1.81 fold enrichment (6-mer frequency, TF over GST control) | binding signal (ETV5): 1.57 fold enrichment (6-mer frequency, TF over GST control) | binding signal (HSF1): 1.35 fold enrichment (6-mer frequency, TF over GST control) | binding signal (SPIC): 1.61 fold enrichment (6-mer frequency, TF over GST control) | binding signal (ELF4): 1.44 fold enrichment (6-mer frequency, TF over GST control) | binding signal (ELK4): 1.46 fold enrichment (6-mer frequency, TF over GST control) | binding signal (ETV2): 1.7 fold enrichment (6-mer frequency, TF over GST control) | binding signal (ELF3): 1.5 fold enrichment (6-mer frequency, TF over GST control) | binding signal (CRX): 1.19 fold enrichment (6-mer frequency, TF over GST control) | binding signal (ETV1): 1.63 fold enrichment (6-mer frequency, TF over GST control) | binding signal (ERF): 1.5 fold enrichment (6-mer frequency, TF over GST control) | binding signal (ETV3L): 1.48 fold enrichment (6-mer frequency, TF over GST control) | binding signal (ETS2): 1.67 fold enrichment (6-mer frequency, TF over GST control) | binding signal (SPDEF): 1.47 fold enrichment (6-mer frequency, TF over GST control) | binding signal (ETV7): 1.64 fold enrichment (6-mer frequency, TF over GST control) | binding signal (ELF5): 1.78 fold enrichment (6-mer frequency, TF over GST control) | binding signal (ETV3): 1.68 fold enrichment (6-mer frequency, TF over GST control) | binding signal (ETV6): 1.85 fold enrichment (6-mer frequency, TF over GST control)
